# Assay results: PubChem BioAssay (NCATS)
# Values joined by “and” are separate entries in the source; they are usually repeats but may differ in a detail not shown here. Equal entries are not always repeated. Records with an inconclusive call do not appear. Where a call stands in place of a potency, no number is given. A number with no mark means an inactive call. Active and inactive are the calls of the source. Calls follow the shape of the dose curve; as a rule, active = well fitted curve in the direction sought with a large enough effect; inconclusive = small, poorly fitted or top-dose-only effect, or another doubt; inactive = no such curve, though single readings can be large; an effect the other way counts as inactive or inconclusive.
# How the values were obtained:
# [1] = target: Cellular tumor antigen p53 (Homo sapiens) (UniProt P04637); experiment: Primary qHTS for small molecule compounds that upregulate eGFP-tagged delta133p53alpha (in N-terminal) cells. (AID 2060322); details: NCI-H358 eGFP-delta133p53alpha fluorescence, 24 h; activation: active compounds read high; also: nearly all actives have a fitted effect of over 75% in size; also: potency is read from the fitted curve at half-maximal effect;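 as to activation: cells pre-induced with doxycycline then dosed without doxycycline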
# Procedure, shortened: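 NCI-H358 cells pre-induced 24 h with 10 ng/ml doxycycline for eGFP-delta133p53alpha, plated dox-free and exposed 24 h at 37C to titrated compounds. Fixed, Hoechst-stained; gated GFP peak intensity by laser scanning cytometry, normalized to DMSO (0%) and 57.5 uM 5-azacytidine (100%).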
# [2] = target: Aldehyde dehydrogenase, mitochondrial (Homo sapiens) (UniProt P05091); experiment: qHTS for Inhibitors of the Aldehyde Dehydrogenase Family (ALDH2) Primary screen (AID 2061308); details: ALDH2 enzyme inhibition qHTS, 1536-well; series mostly up to 56 µM; also: nearly all actives have a fitted effect of over 55% in size
# [3] = target: Retinaldehyde dehydrogenase 3 (Homo sapiens) (UniProt P47895); experiment: qHTS for Inhibitors of the Aldehyde Dehydrogenase Family (ALDH1A3) Primary screen (AID 2061315); details: ALDH inhibition qHTS; series mostly up to 56 µM; also: potency is read from the fitted curve at half-maximal effect
# Cellular tumor antigen p53 (Homo sapiens), sequence (P04637 whole entry, looked up): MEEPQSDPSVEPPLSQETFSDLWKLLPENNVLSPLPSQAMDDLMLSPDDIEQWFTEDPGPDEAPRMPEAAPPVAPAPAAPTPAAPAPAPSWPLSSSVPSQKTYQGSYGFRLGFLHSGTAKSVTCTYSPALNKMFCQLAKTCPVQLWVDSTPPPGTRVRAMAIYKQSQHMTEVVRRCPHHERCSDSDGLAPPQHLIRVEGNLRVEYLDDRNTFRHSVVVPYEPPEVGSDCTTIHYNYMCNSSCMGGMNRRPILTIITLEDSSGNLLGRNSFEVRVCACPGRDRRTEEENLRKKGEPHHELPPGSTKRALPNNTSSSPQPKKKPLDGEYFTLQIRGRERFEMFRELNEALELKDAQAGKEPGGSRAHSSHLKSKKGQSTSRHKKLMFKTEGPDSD
Structure (SMILES),activation [1],Potency [2],Potency [3],Potency [1],"activity change, negative = inhibition [2]","activity change, negative = inhibition [3]"
N=c1nc2n(cc1F)C1OC(CO)C(O)C1O2 (stereo not given),0.333%,inactive,inactive,–,–,–
C[C@@H]1CC[C@]2(C(=O)O)CC[C@]3(C)C(=CCC4[C@@]5(C)CC[C@H](O)C(C)(C)C5C(O)C[C@]43C)[C@@H]2[C@]1(C)O (stereo not given in full),0.893%,inactive,inactive,–,–,–
CC(=O)OC1C(=O)C2C3OCC4=C3[C@@](C)(CC[C@@H]4O)CC[C@]2(C)[C@H]1C(C)C (stereo not given in full),-14.5%,inactive,inactive,–,–,–
C[C@]12CC[C@@H]3c4ccc(O)cc4CC[C@H]3[C@@H]1C[C@@H](O[C@@H]1O[C@H](C(=O)O)[C@@H](O)[C@H](O)[C@H]1O)[C@@H]2O,-6.33%,inactive,inactive,–,–,–
Cc1coc2c1CC1OC1(C)CCC1OC1(C)C2 (stereo not given),4.46%,inactive,inactive,–,–,–
CC1=C[C@H]2[C@@H](CC1=O)[C@H](C)C[C@H](O)[C@H]2C(C)C,10.7%,inactive,inactive,–,–,–
CC(C)CC(=O)OC[C@H]1O[C@@](COC(=O)CC(C)C)(O[C@H]2O[C@H](CO)[C@@H](O)[C@H](O)[C@H]2OC(=O)CC(C)C)[C@@H](OC(=O)CC(C)C)[C@@H]1O,-7.14%,inactive,inactive,–,–,–
CC1(C)C(=O)N2c3ccccc3[C@]3(CC(n4cnc5ccccc5c4=O)C(=O)O3)[C@H]2N1O (stereo not given in full),1.53%,inactive,inactive,–,–,–
COc1ccc(-n2c(SCC#N)nc3sc4c(c3c2=O)CCCC4)cc1,-16.1%,inactive,inactive,–,–,–
CC1(C)[C@@H](O[C@H]2O[C@H](C(=O)O)[C@@H](O)[C@H](O)[C@H]2O[C@@H]2O[C@H](C(=O)O)[C@@H](O)[C@H](O)[C@H]2O)CC[C@]2(C)[C@H]3C(=O)C=C4[C@@H]5C[C@@](C)(C(=O)O)CC[C@]5(C)CC[C@@]4(C)[C@]3(C)CC[C@@H]12,-7.67%,inactive,inactive,–,–,–
CN1CCN(C(c2ccccc2)c2ccccc2)CC1,14.2% and -0.955%,inactive,inactive,–,–,–
O=C(OCc1ccccc1O[C@@H]1O[C@H](CO)[C@@H](O)[C@H](O)[C@H]1O)C1(O)C=CCCC1O (stereo not given in full),-2.29%,inactive,inactive,–,–,–
CC[C@@H](C)[C@H](N)C(=O)N1Cc2ccccc2C1,3.82%,inactive,inactive,–,–,–
CC1C(=O)OCC2=CCN3CCC(OC(=O)C(C)(O)C1(C)O)C23 (stereo not given),-5.36%,inactive,inactive,–,–,–
CN1C(=O)c2ccccc2-n2c(nc3ccccc3c2=O)/C1=C/c1ccccc1,2.29%,inactive,inactive,–,–,–
C=CC1(C)C=C2C(=O)OC(=O)C3=C(CCCC3(C)C)C2(O)CC1 (stereo not given),-22.9%,inactive,inactive,–,–,–
CC1CCC23COC(=O)C2=CC(O)CC3C1(C)CCc1ccoc1 (stereo not given),-14.3%,inactive,inactive,–,–,–
O=C(O)Cc1cn(C2OCC(O)C(O)C2O[C@@H]2O[C@H](CO)[C@@H](O)[C@H](O)[C@H]2O)c2ccccc12 (stereo not given in full),3.82%,inactive,inactive,–,–,–
C=C1CC/C=C(/CO)C(=O)C[C@@H]2[C@@H]1C[C@@]2(C)COC(C)=O,11.5%,inactive,inactive,–,–,–
CN(C)C(=O)C(=O)c1cn(C)c2cc(Cl)c(C(=O)N3CCC(Cc4ccc(F)cc4)CC3)cc12,-10.7%,inactive,inactive,–,–,–
COc1cccc(NCCC2(c3ccccc3)CC(C)(C)OC(C)(C)C2)c1,–,inactive,inactive,21.7 µM (active),–,–
O=C(CCCN1CC=C(n2c(=O)[nH]c3ccccc32)CC1)c1ccc(F)cc1,17.5% and 4.33%,inactive,inactive,–,–,–
Cc1ccc2c(c1)C=Cc1cc(C)ccc1C2c1cn(Cc2ccc(C(=O)Nc3nn[nH]n3)o2)c(=O)[nH]c1=S,-8.33%,inactive,inactive,–,–,–
CC(=O)O[C@H]1C[C@H](OC(C)=O)[C@]2(C)[C@H](CC[C@@]34O[C@@H]3C3=C(C)C(=O)O[C@@H]3C[C@H]42)C1(C)C,4.46%,inactive,inactive,–,–,–
CCCCC1CCN(CCCC(=O)c2ccccc2C)CC1,17%,inactive,inactive,–,–,–
CC1CCC2C(C(=O)O)=CC3C(O)C(C)(C)CC123 (stereo not given),-0.763%,inactive,inactive,–,–,–
O=C(Nc1ccccc1-c1cn2c(CN3CCNCC3)csc2n1)c1ccc2ccccc2n1,11%,inactive,inactive,–,–,–
Cn1cc(-c2ccc3nnc(Sc4ccc5nn(C)cc5c4)n3n2)cn1,-4.46%,inactive,inactive,–,–,–

Structure (SMILES),activation [1],Potency [2],Potency [3],Potency [1],"activity change, negative = inhibition [2]","activity change, negative = inhibition [3]"
C[C@@H]1O[C@@H](O[C@H]2[C@@H]3C=CO[C@@H](O[C@@H]4O[C@H](CO)[C@@H](O)[C@H](O)[C@H]4O)[C@@H]3[C@@]3(CO)O[C@@H]23)[C@H](O)[C@H](O)[C@H]1OC(=O)/C=C/c1ccc(O)cc1,-25.2%,inactive,inactive,–,–,–
CCOC(=O)[C@H](CCc1ccccc1)N[C@@H](C)C(=O)N1C2CCCCC2C[C@H]1C(=O)O (stereo not given in full),-7%,inactive,inactive,–,–,–
CCOC(=O)c1c(C)nn(-c2cccc([N+](=O)[O-])c2)c1C,-9.67%,inactive,inactive,–,–,–
CN1CCN(C(=O)c2ccc(Nc3nccc(-c4cccs4)n3)cc2Cl)CC1,–,inactive,inactive,30.1 µM (active),–,–
CC1=CC(=O)CC(C)(C)C1/C=C/C(C)OC1OC(COC2OCC(O)C(O)C2O)C(O)C(O)C1O (stereo not given),8.93%,inactive,inactive,–,–,–
O=C1[C@H](O[C@@H]2O[C@H](CO)[C@@H](O)[C@H](O)[C@H]2O)Oc2ccccc2N1O,14.3%,inactive,inactive,–,–,–
C=C[C@@]12COC(=O)C(=C)[C@@H]1[C@@H](O)[C@H](C(=C)C(=O)OC)[C@@H](O)C2,-7.63%,inactive,inactive,–,–,–
C=C[C@H]1[C@H](O[C@@H]2O[C@H](CO)[C@@H](O)[C@H](O)[C@H]2O)OC=C2C(=O)OCC[C@]21O,-8.04%,inactive,inactive,–,–,–
C=CC(C)(O)CC/C=C(/C)C(=O)OC1C(OC2OCC(OC3OC(CO)C(O)C(O)C3O)C(OC3OCC(O)C(OC4OC(C)C(O)C(O)C4O)C3O)C2O)COC(OC(=O)C23CCC(C)(C)CC2C2=CCC4C5(C)CCC(OC6OC(CO)C(OC7OC(CO)C(O)C(OC8OCC(O)C(O)C8O)C7O)C(O)C6O)C(C)(C)C5CCC4(C)C2(C)CC3O)C1O (stereo not given),-12.2%,–,–,–,0.572% [at 11.2 µM],8.04% [at 11.2 µM]
COC(=O)[C@@H](NC(=O)[C@H](CC(C)C)NC(=O)N(Cc1ccccc1)C[C@@H](O)[C@H](Cc1ccccc1)NC(=O)OC(C)(C)C)C(C)C,19.7%,–,–,–,-10% [at 11.2 µM],16.3% [at 11.2 µM]
COc1ccccc1-c1c[nH]c2ncc(-c3cncc(C(=O)N(C)C)c3)cc12,–,inactive,inactive,21.3 µM (active),–,–
CC1(C)CCCC2(C)c3c4c(c(=O)oc(=O)c3=CCC12)=CCC1C(C)(C)CCCC41C (stereo not given),-8.04%,inactive,inactive,–,–,–
COC(=O)/C=C/C12COC(C)(C)C1C(O)C(OC(C)=O)C1(C)C2CCC2(C)C(c3ccoc3)OC(=O)C3OC321 (stereo not given),11.5%,inactive,inactive,–,–,–
CC(C)(O)c1ccc2c(c1)C(O)C[C@H]1[C@](C)(C(=O)O)CCC[C@]21C (stereo not given in full),3.57%,inactive,inactive,–,–,–
CC(C)=CCC/C(C)=C/CO[C@@H]1O[C@H](CO[C@@H]2OC[C@](O)(CO)[C@H]2O)[C@@H](O)[C@H](O)[C@H]1O,2.29%,inactive,inactive,–,–,–
CC(O)/C=C/C1C(C)C(O[C@@H]2O[C@H](CO)[C@@H](O)[C@H](O)[C@H]2O)C(O)CC1(C)C (stereo not given in full),12.2%,inactive,inactive,–,–,–
COc1c(C)c(OCC(O)C(C)(C)O)cc2c1CNC2=O (stereo not given),-1.79%,inactive,inactive,–,–,–
COC(=O)C1=CO[C@@H](O[C@@H]2O[C@H](CO[C@@H]3O[C@H](CO)[C@@H](O)[C@H](O)[C@H]3O)[C@@H](O)[C@H](O)[C@H]2O)[C@@H]2C(CO)=CC[C@H]12,8.4%,inactive,inactive,–,–,–
COc1ccc([C@H]2Cc3cccc(O)c3C(=O)O2)cc1OC,6.87%,inactive,inactive,–,–,–
COc1cc(C)c(C(=O)O[C@@H]2[C@H](O)[C@@H](CO)O[C@H]2n2ccc(=O)[nH]c2=O)c(OC)c1,-5.34%,inactive,inactive,–,–,–
C=CC(=O)Nc1cc(-n2c(=O)ccc3cnc4ccc(-c5ccc(NS(C)(=O)=O)cc5)cc4c32)ccc1C,–,inactive,inactive,10.7 µM (active),–,–
CC(C)(C)NC(=O)[C@@H](c1cccnc1)N(C(=O)c1ccco1)c1ccc(C(C)(C)C)cc1,5%,inactive,inactive,–,–,–
COc1ccc2c(c1)C(=O)N(CCc1ccc(S(=O)(=O)NC(=O)NC3CCCCC3)cc1)C(=O)C2(C)C,-11.7% and 6.33%,inactive,inactive,–,–,–
COc1cc2c(cc1O)CC[C@H]1[C@@H]2CC[C@]2(C)[C@H](O)CC[C@@H]12,–,inactive,17.8 µM (active),1.51 µM (active),–,–
COc1cc(NC(=O)c2cccc(-n3cc(NC(=O)Nc4cccc(C)c4)cn3)c2)cc(OC)c1OC,–,inactive,inactive,23.9 µM (active),–,–
C/C=C(\C)C(=O)O[C@@H]1[C@@H](C)[C@]2(O)[C@@H]3C=C(C)C(=O)[C@H]3CC(CO)=C[C@H]2C2C(C)(C)[C@@]21OC(=O)C(C)CC (stereo not given in full),-1.79%,inactive,inactive,–,–,–
C/C=C/C(O)C1OC(=O)CC1Nc1ccc(C(=O)O)cc1 (stereo not given),5.34%,inactive,inactive,–,–,–
